This is an account of results in PubChem BioAssay (NCATS).

Several values for one entry are separate records, joined by “and”; a condition that tells them apart may be missing. Equal entries are not always repeated. Records with an inconclusive call do not appear. Unmarked numbers belong to inactive results. Activity calls are given as the source filed them. Unless noted, calls come from the whole dose curve; as a rule, active = well fitted curve in the direction sought with a large enough effect; inconclusive = small, poorly fitted or top-dose-only effect, or another doubt; inactive = no such curve, though single readings can be large; an effect the other way counts as inactive or inconclusive.

Assay [1] can be described thus: Cell Viability - LYMP2-025 (AID 976).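 Note: cells exposed to compound for 24 h at 37 °C; plate controls were DMSO only for no effect and tetraoctylammonium bromide control for full effect.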 In a few lines: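 Seed 2500 LYMP2-025 cells/well; 5 hr at 37 C; add compound; 24 hr at 37 C; add CellTiter-Glo; 30 min RT; read luminescence. AC50 from Hill-modelled concentration-response.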
Assay [2] can be described thus: Cell Viability - LYMP2-024 (AID 988).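 For activity change, negative = cytotoxicity: plate controls were DMSO only for no effect and 92 µM tetraoctylammonium bromide for full effect.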 Note: nearly all actives have a fitted effect of over 60% in size. Note: potency is the fitted concentration of half-maximal effect. In a few lines: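 Steps: seed 2500 cells/well, 5 hr 37 C; add compound, 24 hr 37 C; add CellTiter-Glo, 30 min room temperature; read luminescence. AC50 derived by Hill modelling of concentration-dependent ATP loss.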
Assay [3] in a line: Cell Viability - LYMP2-026 (AID 989).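 Note: cells exposed to compound for 24 h at 37 °C; nearly all actives have a fitted effect of over 50% in size.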 Note: potency is the fitted concentration of half-maximal effect. In short, it runs like this: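 Luminescent ATP signal (CellTiter-Glo, 30 min room temperature) measures viable lymphoblastoid cells after 24 hr compound treatment at 37 C. Decreased ATP reflects acute toxicity; AC50 values come from Hill-equation modeling.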
Assay [4] has as its target Estrogen receptor (Homo sapiens) (UniProt P03372). Put plainly: qHTS assay for small molecule antagonists of estrogen receptor alpha signaling (AID 588513; active = well fitted curve in the direction sought with a large enough effect in the signal ratio, with a control signal flat, not every such curve was filed as active; the % refers to the signal ratio; note: % is set by controls: 0 for no effect and ±100 for the full control effect). In a few lines:
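Fluorescence from CCF4 substrate after 2 h at room temperature gave reporter activity; cells had been exposed to compound and 0.5nM 17-beta-estradiol for 18 h at 37 C. Hill-equation fitting yielded IC50 and maximal response.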
In general terms: qHTS replaces the single test concentration by a dilution series.

For assay [5] the target is unchanged. Put plainly: qHTS assay for small molecule agonists of estrogen receptor alpha signaling (AID 588514; calls by dose curve; note: nearly all actives have a fitted effect of over 70% in size; note: potency is the fitted concentration of half-maximal effect;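 for activation: 0% = vehicle only and 100% = reference agonist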). In a few lines:
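Cells were plated at 5000/well, incubated 4 hrs at 37 C, dosed with compound titration series, incubated 18 hrs at 37 C, loaded with CCF4 dye for 2 hrs at RT, then fluorescence was read.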

In assay [6] the target is Retinoic acid receptor RXR-alpha (Homo sapiens) (UniProt P19793). Put plainly: qHTS assay for small molecule agonists of retinoid X receptor alpha signaling (AID 588544; calls by dose curve;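 note: 0% = DMSO basal wells and 100% = reference agonist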).
Retinoic acid receptor RXR-alpha (Homo sapiens), sequence (P19793 whole entry, looked up): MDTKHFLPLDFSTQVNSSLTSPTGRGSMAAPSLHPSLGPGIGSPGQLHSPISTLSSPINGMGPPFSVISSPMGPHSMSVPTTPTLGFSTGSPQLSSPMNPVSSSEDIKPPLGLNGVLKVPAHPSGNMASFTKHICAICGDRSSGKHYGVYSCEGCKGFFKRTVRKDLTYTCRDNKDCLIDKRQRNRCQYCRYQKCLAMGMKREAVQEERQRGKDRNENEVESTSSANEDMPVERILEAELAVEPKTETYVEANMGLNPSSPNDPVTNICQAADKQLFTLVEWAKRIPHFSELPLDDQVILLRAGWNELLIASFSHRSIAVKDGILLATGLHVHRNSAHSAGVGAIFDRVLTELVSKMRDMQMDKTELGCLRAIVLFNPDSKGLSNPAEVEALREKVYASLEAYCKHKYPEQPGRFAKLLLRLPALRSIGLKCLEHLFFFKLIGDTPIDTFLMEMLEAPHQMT
Assay [7] concerns the target Thyroid hormone receptor beta (Homo sapiens) (UniProt P10828). Put plainly: qHTS assay for small molecule antagonists of thyroid hormone receptor beta signaling (AID 588547; active = well fitted inhibition curve with a large enough effect in the signal ratio, with a control signal flat, not every such curve was filed as active; the % refers to the signal ratio;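 note: cells stimulated with 0.4 nM T3 agonist during compound exposure; % is set by controls: 0 for no effect and ±100 for the full control effect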). The settings on record: TR-UAS-bla HEK293, beta-lactamase ratio, antagonist mode, 18 h. In short, it runs like this:
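TR-UAS-bla GripTite HEK293 cells in 2% charcoal/dextran FBS medium; compounds 0.59 nM to 92 uM with T3 at 0.4nM final, 18 h at 37 C. Beta-lactamase read by CCF4 fluorescence (460/530 nm); Hill fits gave IC50 and efficacy.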

Assay [8] can be described thus: qHTS assay for small molecule antagonists of the retinoid-related orphan receptor gamma (ROR-gamma) signaling pathway - cell viability counter screen (AID 720652; active = well fitted curve in the direction sought with a large enough effect in the repeat runs; an effect the other way counts as inactive or inconclusive;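 note: compound exposure lasted 16 hr before ATP read; % is set by controls: 0 for no effect and ±100 for the full control effect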). In short, it runs like this: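 Luminescence from CellTiter-Glo after 30 min at room temperature reported cellular ATP as the cytotoxicity measure. Cells were the CHO reporter line with doxycycline-induced ROR-gamma expression, exposed to compound for 16 hr at 37 C.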

In assay [9] the target is Mitogen-activated protein kinase 10 (Mus musculus) (UniProt Q61831). Nature of the assay: JNK3 AlphaScreen Assay (AID 530; active = well fitted curve in either direction with a large enough effect, not every such curve was filed as active;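 note: kinase came from lysate of stimulated human HepG2 cells; signal reports phosphorylation of biotinylated GST-cJun 1-79 at Ser73 with 10 µM ATP; % is set by controls: 0 for no effect and ±100 for the full control effect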). In a few lines: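 Pre-activated (IL-1β/TNFα) JNK3 in HepG2 lysates phosphorylates biotin-GST-cJun(1-79), 10 uM ATP; anti-phospho-cJun(Ser73) AlphaScreen read at room temperature, pH 7.6 Tris buffer. Compounds pre-incubated 15 min as titrations.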
Assay [10] deals with Bile acid receptor (Homo sapiens) (UniProt Q96RI1). Nature of the assay: qHTS assay for small molecule antagonists of farnesoid X receptor signaling (AID 588526; calls by dose curve; note: % is set by controls: 0 for no effect and ±100 for the full control effect). In a few lines: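 Antagonist mode: titrated compounds tested against chenodeoxycholic acid stimulation (normalized to 50 uM CDCA and DMSO) in GeneBLAzer HEK293T cells for 16 h. Beta-lactamase read by CCF4 fluorescence; IC50 from Hill fits.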
Bile acid receptor (Homo sapiens), sequence (Q96RI1 whole entry, looked up): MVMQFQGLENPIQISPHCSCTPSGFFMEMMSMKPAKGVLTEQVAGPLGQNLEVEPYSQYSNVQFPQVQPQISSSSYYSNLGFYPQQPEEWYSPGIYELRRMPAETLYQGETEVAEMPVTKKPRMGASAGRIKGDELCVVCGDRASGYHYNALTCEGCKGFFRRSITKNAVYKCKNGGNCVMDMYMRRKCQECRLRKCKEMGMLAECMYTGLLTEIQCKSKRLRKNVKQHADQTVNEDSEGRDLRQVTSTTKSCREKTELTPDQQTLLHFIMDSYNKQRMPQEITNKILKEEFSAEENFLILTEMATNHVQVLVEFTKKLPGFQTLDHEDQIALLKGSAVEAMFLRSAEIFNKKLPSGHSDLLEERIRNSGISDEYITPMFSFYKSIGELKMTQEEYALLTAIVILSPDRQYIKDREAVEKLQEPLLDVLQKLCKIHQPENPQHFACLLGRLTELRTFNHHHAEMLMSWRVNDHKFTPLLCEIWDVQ

A short description of assay [11]: Cell Viability - Mesenchymal (AID 546).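 Note: cells exposed to compound for 40 hours before reading; 0% = DMSO only and -100% = 100 µM tamoxifen.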 The settings on record: mesenchymal cells viability, qHTS; activity change, negative = cytotoxicity: at 91.7 µM (top of the series). In short, it runs like this: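 Human kidney mesenchymal cells from normal renal glomeruli, 1000 cells/well, rested 5 hr at 37 °C, then treated 40 hr at 37 °C in complete medium. Cellular ATP read by CellTiter-Glo luminescence; AC50 from Hill-equation fits.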

Assay [12] can be described thus: Cell Viability - LYMP2-023 (AID 975).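 For activity change, negative = cytotoxicity: cellular ATP measured by luciferase luminescence as viability proxy; plate controls were DMSO only for no effect and 92 µM tetraoctylammonium bromide control for full effect.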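 Note: cells exposed to compound for 24 hours at 37 °C; nearly all actives have a fitted effect of over 55% in size.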 Note: potency is the fitted concentration of half-maximal effect. In a few lines: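 2500 cells/well, 5 hr 37 C; cpd 24 hr 37 C; CellTiter-Glo, 30 min RT; luminescence. qHTS conc-response, Hill fit -> AC50. Pos ctrl tetraoctylammonium bromide.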
Assay [13] is described as follows: Cell Viability - LYMP2-006 (AID 978).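 Note: cells exposed to compound for 24 hours; nearly all actives have a fitted effect of over 60% in size.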 Note: potency is the fitted concentration of half-maximal effect. In short, it runs like this: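 Cells are seeded at 2500 per well and rested 5 hr at 37 C. Compounds are added across a concentration series for 24 hr at 37 C, after which ATP is quantified by luciferase luminescence.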
Assay [14] has as its target Glucocorticoid receptor (Homo sapiens) (UniProt P04150). Put plainly: qHTS assay for small molecule agonists of glucocorticoid receptor signaling (AID 588532; active = well fitted curve in the direction sought with a large enough effect in the signal ratio, with a control signal flat; the % refers to the signal ratio;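 note: 100% = dexamethasone at 0.1 µM and 0% = DMSO only wells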). The settings on record: HeLa MMTV-bla, beta-lactamase ratio, agonist, 18 h; active compounds read high; percent of dexamethasone control, DMSO zero. In short, it runs like this:
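HeLa GRE-bla reporter cells; 18 h compound exposure at 37 C; 2 h CCF4 loading at room temperature; fluorescence at 460 and 530 nm; EC50 by Hill equation.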

A short description of assay [15]: Cell Viability - LYMP1-003 - Assay at 40 hr (AID 964). Note: nearly all actives have a fitted effect of over 60% in size. Note: potency is the fitted concentration of half-maximal effect. In a few lines: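 Cells were seeded at 2500 per well and incubated 5 hr at 37 C. Compounds were added across a concentration series and left 40 hr at 37 C. CellTiter-Glo was added for 30 min at room temperature before luminescence reading.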
The nature of assay [16]: Cell Viability - LYMP2-008 (AID 980).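 Note: cells exposed to compound for 24 h at 37 °C; % is set by controls: 0 for no effect and ±100 for the full control effect; nearly all actives have a fitted effect of over 60% in size.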 In short, it runs like this: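 qHTS, human lymphoblastoid line, 2500 cells/well; 5 hr preincubation, 24 hr compound, 37 C. CellTiter-Glo ATP luminescence. AC50 via Hill equation. Tetraoctylammonium bromide positive control.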
Assay [17] can be described thus: Cell Viability - LYMP1-002 - Assay at 40 hr (AID 994). In short, it runs like this:
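Luminescent ATP signal served as the viability readout, with decreases taken as toxicity. Cells were treated with compounds across a concentration range for 40 hours at 37 C, and AC50 values came from standard Hill modeling.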

Assay [18] has as its target Peroxisome proliferator-activated receptor gamma (Homo sapiens) (UniProt P37231). Nature of the assay: qHTS assay for small molecule antagonists of peroxisome proliferator-activated receptor gamma signaling (AID 588537; active = well fitted inhibition curve with a large enough effect in the signal ratio, with a control signal flat, not every such curve was filed as active; the % refers to the signal ratio;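 note: reporter cells co-stimulated with 50 nM rosiglitazone agonist during compound treatment; % of control where 0% means no effect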). In a few lines: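 PPARγ-UAS-bla HEK293 cells (3000/well) in 1% charcoal/dextran-stripped FBS are treated with compound, then stimulated with 50 nM rosiglitazone for 16 h at 37 °C. Read-out is CCF4 β-lactamase fluorescence after 2 h at RT. IC50 comes from Hill fits normalised to rosiglitazone and DMSO.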

Assay [19] addresses Glucocorticoid receptor (Homo sapiens) (UniProt P04150). Nature of the assay: qHTS assay for small molecule antagonists of glucocorticoid receptor signaling (AID 588533; active = well fitted inhibition curve with a large enough effect in the signal ratio, with a control signal flat, not every such curve was filed as active; the % refers to the signal ratio). In a few lines: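 Antagonist-mode qHTS: compound titrations added to GRE-bla HeLa cells, then dexamethasone 2 nM final; 18 h, 37 C. CCF4 FRET fluorescence normalized to dexamethasone and DMSO; IC50 from Hill fit.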

Assay [20] can be described thus: qHTS assay to identify small molecules that stimulate interleukin-8 (IL-8) secretion (AID 651758; active = well fitted activation curve with a large enough effect in the signal ratio; the % refers to the signal ratio; note: potency is the fitted concentration of half-maximal effect; for activation: 0% is about no effect). In short, it runs like this:
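THP-1 cells (2000/well) exposed to compound 16 h at 37 C; secreted IL-8 then detected by HTRF with cryptate- and XL665-labelled anti-IL-8 antibody pair after 1-3 h at room temperature.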

Peroxisome proliferator-activated receptor gamma (Homo sapiens), sequence (P37231 whole entry, looked up): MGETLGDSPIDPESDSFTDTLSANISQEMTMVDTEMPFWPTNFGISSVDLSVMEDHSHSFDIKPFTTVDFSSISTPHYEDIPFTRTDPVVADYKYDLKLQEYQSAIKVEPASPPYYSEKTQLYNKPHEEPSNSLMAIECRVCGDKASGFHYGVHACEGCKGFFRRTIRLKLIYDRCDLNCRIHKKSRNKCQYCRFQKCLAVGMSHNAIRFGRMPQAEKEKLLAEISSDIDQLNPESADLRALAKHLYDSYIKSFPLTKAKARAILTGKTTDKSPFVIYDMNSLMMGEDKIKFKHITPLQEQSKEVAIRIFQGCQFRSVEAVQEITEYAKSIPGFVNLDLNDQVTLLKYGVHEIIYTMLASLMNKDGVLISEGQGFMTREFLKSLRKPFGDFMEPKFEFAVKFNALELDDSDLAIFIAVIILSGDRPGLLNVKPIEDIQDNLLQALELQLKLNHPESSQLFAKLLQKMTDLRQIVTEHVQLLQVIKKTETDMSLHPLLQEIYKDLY
Estrogen receptor (Homo sapiens), sequence (P03372 whole entry, looked up): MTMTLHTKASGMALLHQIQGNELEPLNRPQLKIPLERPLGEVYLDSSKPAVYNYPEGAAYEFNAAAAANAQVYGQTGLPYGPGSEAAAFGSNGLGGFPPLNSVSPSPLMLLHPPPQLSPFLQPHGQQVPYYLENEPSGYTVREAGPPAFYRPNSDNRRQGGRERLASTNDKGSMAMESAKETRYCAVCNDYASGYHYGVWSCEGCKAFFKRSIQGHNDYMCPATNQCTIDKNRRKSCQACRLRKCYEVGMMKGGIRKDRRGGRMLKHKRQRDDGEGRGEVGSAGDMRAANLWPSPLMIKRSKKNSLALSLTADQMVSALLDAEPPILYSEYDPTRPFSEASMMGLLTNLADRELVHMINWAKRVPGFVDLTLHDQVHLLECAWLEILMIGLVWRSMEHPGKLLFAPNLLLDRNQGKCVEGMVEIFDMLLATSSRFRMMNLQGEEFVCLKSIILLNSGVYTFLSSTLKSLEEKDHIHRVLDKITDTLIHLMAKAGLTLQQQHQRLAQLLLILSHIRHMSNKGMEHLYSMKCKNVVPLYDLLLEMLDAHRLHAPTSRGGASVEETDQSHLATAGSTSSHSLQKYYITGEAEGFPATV
Glucocorticoid receptor (Homo sapiens), sequence (P04150 whole entry, looked up): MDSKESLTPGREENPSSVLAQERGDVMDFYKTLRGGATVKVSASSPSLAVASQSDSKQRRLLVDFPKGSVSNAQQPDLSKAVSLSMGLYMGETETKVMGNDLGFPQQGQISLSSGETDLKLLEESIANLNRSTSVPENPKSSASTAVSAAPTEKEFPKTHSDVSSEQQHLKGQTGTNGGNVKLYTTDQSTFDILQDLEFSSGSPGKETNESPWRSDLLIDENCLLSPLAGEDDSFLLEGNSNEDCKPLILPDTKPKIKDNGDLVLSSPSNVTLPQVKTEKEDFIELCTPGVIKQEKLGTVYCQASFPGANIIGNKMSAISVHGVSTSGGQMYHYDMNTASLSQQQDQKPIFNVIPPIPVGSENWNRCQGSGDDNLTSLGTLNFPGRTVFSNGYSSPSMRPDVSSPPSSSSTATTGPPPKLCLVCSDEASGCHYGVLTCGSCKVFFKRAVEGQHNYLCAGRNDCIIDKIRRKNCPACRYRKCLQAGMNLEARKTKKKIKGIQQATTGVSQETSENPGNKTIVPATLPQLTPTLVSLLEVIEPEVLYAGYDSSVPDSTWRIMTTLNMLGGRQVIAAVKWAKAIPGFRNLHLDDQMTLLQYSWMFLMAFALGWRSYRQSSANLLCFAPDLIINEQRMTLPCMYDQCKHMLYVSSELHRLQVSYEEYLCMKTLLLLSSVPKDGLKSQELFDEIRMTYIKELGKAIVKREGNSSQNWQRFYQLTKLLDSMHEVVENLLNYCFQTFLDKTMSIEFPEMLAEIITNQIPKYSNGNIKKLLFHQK
Thyroid hormone receptor beta (Homo sapiens), sequence (P10828 whole entry, looked up): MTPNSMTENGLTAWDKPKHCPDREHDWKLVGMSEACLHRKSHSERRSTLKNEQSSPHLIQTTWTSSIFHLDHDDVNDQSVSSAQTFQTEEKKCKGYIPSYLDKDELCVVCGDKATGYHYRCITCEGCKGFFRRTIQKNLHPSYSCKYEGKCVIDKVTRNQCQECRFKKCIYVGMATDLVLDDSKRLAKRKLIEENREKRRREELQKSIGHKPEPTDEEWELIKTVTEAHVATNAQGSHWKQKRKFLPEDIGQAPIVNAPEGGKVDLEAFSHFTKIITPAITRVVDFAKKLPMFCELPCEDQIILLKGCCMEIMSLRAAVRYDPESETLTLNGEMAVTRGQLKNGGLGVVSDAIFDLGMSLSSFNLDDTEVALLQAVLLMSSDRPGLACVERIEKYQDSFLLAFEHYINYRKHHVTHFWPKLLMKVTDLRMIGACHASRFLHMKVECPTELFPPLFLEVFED

With `O=[N+]([O-])c1cc(N(CCO)CCO)ccc1NCCO`, the Potency result in assay [1], in assay [2], in assay [3], in assay [5], in assay [6] and in assay [8] was “inactive” in each case. Moreover, the outcome in [4] was inactive. Moreover, in [7], the activity change % (negative = inhibition) is 14.2% and 12%.

Regarding `Cc1ccc(O)c(N)c1`, the Potency entry in [9], in assay [1], in assay [3], in assay [5] and in [10] was “inactive” throughout. Moreover, the activity change % (negative = inhibition) in assay [7] is -10.8%.

For the molecule `Nc1ccc(-c2ccc(N)c(O)c2)cc1O`, the Potency entry in [9], in [11], in assay [12], in assay [1], in assay [13] and in [3] was “inactive” throughout. The outcome in [4] was inactive. Besides, in [14], the activation was 0.0418%. The activity change % (negative = inhibition) in [7] is -12.5%.

As to `Cc1cc2nc(N)sc2cc1C`, the Potency entry in [15], in assay [12], in assay [13], in [16], in assay [3] and in assay [17] was “inactive” each time. Besides, the Potency result in assay [10], in assay [18] and in [6] was “inactive” throughout. Besides, the activation in assay [14] is -1.47%. In [7], the activity change % (negative = inhibition) is -0.19%.

In the case of `Oc1cc(Cl)cc(Cl)c1Cl`, the Potency entry in assay [9], in assay [1], in [16], in assay [17] and in assay [5] was “inactive” in each case. The result in assay [4] was inactive.

On to `c1ccc(Nc2cccc3ccccc23)cc1`, for which the Potency entry in assay [11], in assay [12], in assay [1], in [13], in assay [16] and in assay [3] was “inactive” in each case. Besides, the Potency entry in [6] was “inactive”. In addition, the activity change % (negative = inhibition) in [7] was -18.5% and -42%.

For the molecule `CC/C=C/C/C=C/C/C=C/CCCCCCCC(=O)OCC`, the Potency entry in assay [11] and in [19] was “inactive” each time. Moreover, the Potency is 39.8 µM (active) in assay [12], 50.1 µM (active) in assay [13] and 25.1 µM (active) in [2]. In addition, the activation in [14] was -2.85%.

On to `C=CC(=O)CC`, for which the Potency entry in assay [9], in [15], in assay [12], in [1], in assay [13] and in assay [16] was “inactive” throughout. In addition, the Potency result in assay [2], in [17], in assay [10] and in assay [6] was “inactive” throughout. Besides, the activity change % (negative = inhibition) in [7] is 9.8%.

For the molecule `O=C(O)/C=C/c1ccc(/C=C/C(=O)O)cc1`, the Potency result in assay [15], in assay [1], in assay [16], in assay [2], in assay [3] and in assay [17] was “inactive” each time. For the same molecule, the Potency entry in assay [19], in assay [6] and in assay [8] was “inactive” each time. The activation in assay [14] is 12.3%. The activity change % (negative = inhibition) in [7] was 2.91%.

Regarding `C=CC(C)(O)CCCC(C)CCCC(C)CCCC(C)C` (stereo not drawn), the Potency entry in assay [9], in [13], in [16], in assay [2], in assay [5] and in assay [18] was “inactive” each time. Moreover, the Potency entry in [6] is “inactive”. Besides, the call in [4] was inactive. For the same molecule, the activation in [14] is 1.44%.

Regarding `CC1=C(/C=C/C(C)=C/C=C/C(C)=C/C=O)C(C)(C)CCC1`, in assay [9], the Potency entry is “inactive”. For the same molecule, the Potency in assay [15] is 50.1 µM (active); in assay [12] it was 50.1 µM (active); in assay [2] it was 39.8 µM (active); in assay [3], 50.1 µM (active); in assay [20], 0.422 µM (active).

With `C[C@@H]1CC2(OC(O)[C@]3(C)O[C@H]23)O[C@H]2C[C@@]3(C)[C@@H]4CC[C@H]5C(C)(C)C(O[C@@H]6OC[C@@H](O)[C@H](O)[C@H]6O)CC[C@@]56C[C@@]46CC[C@]3(C)[C@@H]12` (stereo partly drawn), the Potency entry in [9] and in assay [1] was “inactive” in each case. Also, the Potency in [2] was 39.8 µM (active).

In the case of `Cc1c2ccccc2c(C)c2c1ccc1ccccc12`, the Potency entry in [11], in [12], in assay [1], in assay [2], in assay [3] and in assay [10] was “inactive” in each case. The molecule was called inactive in assay [4]. Also, the Potency in [5] was 4.47 µM (active) and 15.8 µM (active).

Turning to `CC(=O)Nc1cccc(C)c1`, the Potency result in assay [9], in [11], in assay [15], in assay [12], in assay [1] and in [13] was “inactive” in each case. Also, the Potency result in [2], in assay [3], in assay [17], in [5], in assay [19] and in [18] was “inactive” in each case. In addition, the Potency result in [6] and in [20] was “inactive” throughout. For the same molecule, the outcome in assay [4] was inactive.

For `CC[C@@H](CO)Nc1nc(NCc2ccccc2)c2ncn(C(C)C)c2n1`, the Potency result in assay [9] was “inactive”.
